Data from PubChem BioAssay.
“And” between values parts separate entries of the source, which are not always exact repeats. Equal values may be shown once. The source made the active and inactive calls.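 Rule for the calls, unless noted: active = thallium flux through the channel raised or lowered by more than 3 SD from vehicle-only wells, actives on both sides; inactive = the rest.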

What was measured:
[1] = liver-stage malaria parasite growth inhibition, primary screen, cell-based, HepG2, luciferase luminescence, HepG2 viability (AID 624349; in the data active = parasite load remaining mostly below about 12%, no sharp cut-off; inactive = mostly above about 10%;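 note: 100% = mean of DMSO negative control wells on the same plate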); settings: P. berghei liver stage in HepG2, luciferase luminescence, concentration not given here; parasite load remaining: stronger effect = lower value; viability: measured here: HepG2 viability without parasites
[2] = Cy5 fluorescence interference with SSB-bound oligo, artefact control for HCV NS3 helicase inhibitor project, biochemical, NIH Clinical Collection, E. coli SSB (AID 743268; call rule not given here)
[3] = system: Hepatitis C virus NS3 helicase; assay: HCV NS3 helicase inhibitors, primary screen, biochemical, fluorescence polarization, NIH Clinical Collection (AID 743270; call rule not given here); settings: NS3 helicase binding to Cy5-dT15 DNA, stronger effect = higher value, concentration not given here
[4] = biological target: Single-stranded DNA-binding protein (Escherichia coli (strain K12)) (UniProt P0AGE0); assay: E. coli SSB displacement from DNA, counter-screen for HCV NS3 helicase inhibitor project, biochemical, fluorescence polarization, NIH Clinical Collection (AID 743271; in the data active = inhibition above about 28%); settings: stronger effect = higher value, concentration not given here
[5] = fluorescence interference in NS3h assay format, artefact control for HCV NS3 helicase inhibitor project, biochemical, NIH Clinical Collection (AID 743272; call rule not given here;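 note: HCV NS3 helicase with a Cy5 labelled single stranded DNA probe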); settings: fluorescence interference counterscreen, stronger effect = lower value
[6] = sensitizers of A549 cells to miR-34 induction, primary screen, imaging, A549 dox-inducible miR-34, nuclei and caspase counts (AID 1347080;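 active = compounds whose cell count with miR-34 switched on is under 0.7 times the count with it off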); settings: A549 miR-34 inducible, Hoechst nuclei count, 48 h
[7] = viability rescue of complex I mutant cybrids, primary screen, cell-based, galactose medium, ATP luminescence (AID 1645843;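 active = z-score of at least 1.8 in each of two replicates, scored against plate mean and spread of sample wells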;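 note: positive z means more ATP and so rescue of galactose-driven cybrid death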); settings: complex I mutant cybrid cells, 72 h, stronger effect = higher value
F380Y = assay: modulators of BK channel variants, profiling panel, selectivity assay, cell-based, U2OS BacMam, thallium flux, beta subunits (AID 1259406); settings: at 30 µM;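 note: initial slope of Thallos dye fluorescence rise after thallium is added; log ratio against the mean of 0.3% DMSO vehicle wells on the same plate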
F380Y/beta1 = assay: as above; settings: at 30 µM
F380Y/beta2Delta = assay: as above; settings: at 30 µM
F380Y/beta4 = assay: as above; settings: at 30 µM
[8] = biological target: Calcium-activated potassium channel subunit alpha-1 (Homo sapiens) + Leucine-rich repeat-containing protein 26 (Homo sapiens) (UniProt Q12791+Q2I0M4); assay: as above; settings: F380Y/Slo1WT/gamma1, at 30 µM
R275C = assay: as above; settings: at 30 µM
R275C/beta1 = assay: as above; settings: at 30 µM
R275C/beta2Delta = assay: as above; settings: at 30 µM
R275C/beta4 = assay: as above; settings: at 30 µM
R275C/Slo1WT/beta2 = assay: as above; settings: at 30 µM
[9] = system: Neuropilin-2 / VEGF-C interaction (human); assay: inhibitors of NRP2–VEGF-C binding, biochemical, microplate binding format, z-score (AID 743281; call rule not given here); settings: microplate NRP2/VEGF-C binding assay; stronger effect = lower value
[10] = modulation of C. elegans fzo-1 (AID 1259413; call rule not given here;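 note: fzo-1 mutant C. elegans worms in liquid wells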); settings: C. elegans fzo-1 modulator screen, mean read-out; stronger effect = higher value
[11] = survival rescue of mitochondrial mutant cells in low glucose, primary screen, MELAS cybrids, Rieske KO mouse fibroblasts, CellTiter-Glo (AID 1508586;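 active = mean z-score across replicates of 1.96 or higher in either the MELAS or the Rieske mutant cell line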;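 note: z relative to plate mean and SD of compound and empty wells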)
[12] = stronger effect = lower value, cell number ratio, induced over uninduced
[13] = measured here: relative caspase fold change +Dox/-Dox
[14] = measured here: total cells with miR-34 induction, stronger effect = lower value
[15] = measured here: total cells without miR-34 induction

Calcium-activated potassium channel subunit alpha-1 (Homo sapiens) + Leucine-rich repeat-containing protein 26 (Homo sapiens), sequence (Q2I0M4 whole entry, looked up, one chain of several): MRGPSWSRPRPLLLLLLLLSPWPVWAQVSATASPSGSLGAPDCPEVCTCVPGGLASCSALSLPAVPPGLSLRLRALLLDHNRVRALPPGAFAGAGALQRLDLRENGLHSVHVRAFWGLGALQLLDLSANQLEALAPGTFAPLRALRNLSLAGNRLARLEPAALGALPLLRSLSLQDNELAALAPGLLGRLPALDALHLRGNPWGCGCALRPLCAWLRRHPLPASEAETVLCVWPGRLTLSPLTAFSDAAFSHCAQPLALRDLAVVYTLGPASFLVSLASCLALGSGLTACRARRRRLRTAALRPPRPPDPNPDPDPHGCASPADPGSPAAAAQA

O=C1CN(N=Cc2ccc([N+](=O)[O-])o2)C(=O)N1
10400: cell count [6, 15]
54.9%: viability [1]
9510: cell count [6, 14]
active: log fold change Tl+ flux (R275C/Slo1WT/beta2) -0.117
2: fold change [6, 13]
inactive: parasite load remaining [1] 0.39% | fluorescence ratio [2] 1 | inhibition [3] -3.18% | inhibition [4] -0.48% | fluorescence ratio [5] 1 | fold change [6, 12] 0.912 | z-score [7] -1.36 | log fold change Tl+ flux (F380Y) -0.0264 | log fold change Tl+ flux (F380Y/beta1) -0.025 | log fold change Tl+ flux (F380Y/beta2Delta) -0.0429 | log fold change Tl+ flux (F380Y/beta4) -0.00406 | log fold change Tl+ flux [8] 0.0181 | log fold change Tl+ flux (R275C) 0.0135 | log fold change Tl+ flux (R275C/beta1) -0.0666 | log fold change Tl+ flux (R275C/beta2Delta) 0.0336 | log fold change Tl+ flux (R275C/beta4) -0.0417

CN(CCO)CC(O)Cn1cnc2c1c(=O)n(C)c(=O)n2C (stereo not drawn) (tested in a mixture with another compound)
8830: cell count [6, 14]
5120: cell count [6, 15]
inactive: parasite load remaining [1] 65% | fluorescence ratio [2] 0.97 | inhibition [3] -0.22% | inhibition [4] 0.39% | fluorescence ratio [5] 0.94 | z-score [9] -0.276 | mean signal [10] 208 | fold change [6, 12] 1.72 | z-score [7] 0.47 | log fold change Tl+ flux (F380Y) 0.0136 | log fold change Tl+ flux (F380Y/beta1) 0.0124 | log fold change Tl+ flux (F380Y/beta2Delta) -0.0171 | log fold change Tl+ flux (F380Y/beta4) 0.017 | log fold change Tl+ flux [8] 0.0349 | log fold change Tl+ flux (R275C) -0.0477 | log fold change Tl+ flux (R275C/beta1) 0.0362 | log fold change Tl+ flux (R275C/beta2Delta) -0.03 | log fold change Tl+ flux (R275C/beta4) -0.00112 | log fold change Tl+ flux (R275C/Slo1WT/beta2) 0.00717
0.852: fold change [6, 13]
66.2%: viability [1]

O=C1c2c(O)cc(O)cc2O[C@H](c2ccc(O)c(O)c2)[C@@H]1O
72.9%: viability [1]
inactive: parasite load remaining [1] 102% | fluorescence ratio [2] 1.01 | inhibition [3] -0.4% | inhibition [4] -1.64% | fluorescence ratio [5] 1.01 | z-score [9] -0.585 | mean signal [10] 251 | log fold change Tl+ flux (F380Y) -0.0094 | log fold change Tl+ flux (F380Y/beta1) 0.0164 | log fold change Tl+ flux (F380Y/beta2Delta) 0.0588 | log fold change Tl+ flux (F380Y/beta4) -0.00507 | log fold change Tl+ flux [8] -0.00714 | log fold change Tl+ flux (R275C) -0.0635 | log fold change Tl+ flux (R275C/beta1) 6.5e-05 | log fold change Tl+ flux (R275C/beta2Delta) 0.0295 | log fold change Tl+ flux (R275C/beta4) -0.031 | log fold change Tl+ flux (R275C/Slo1WT/beta2) -0.00661

Nc1nc(Cl)nc2c1ncn2[C@@H]1O[C@H](CO)[C@@H](O)[C@H]1O
inactive: parasite load remaining [1] 214% | fluorescence ratio [2] 1 | inhibition [3] 5.15% | inhibition [4] 7.6% | fluorescence ratio [5] 1 | z-score [9] 0.198 | mean signal [10] 269 | log fold change Tl+ flux (F380Y) -0.00984 | log fold change Tl+ flux (F380Y/beta1) -0.0372 | log fold change Tl+ flux (F380Y/beta2Delta) -0.0171 | log fold change Tl+ flux (F380Y/beta4) -0.000976 | log fold change Tl+ flux [8] -0.026 | log fold change Tl+ flux (R275C) 0.0386 | log fold change Tl+ flux (R275C/beta1) -0.0185 | log fold change Tl+ flux (R275C/beta2Delta) -0.0141 | log fold change Tl+ flux (R275C/beta4) 0.0509 | log fold change Tl+ flux (R275C/Slo1WT/beta2) -0.00662
40.5%: viability [1]

CO[C@H]1/C=C/O[C@@]2(C)Oc3c(C)c(O)c4c(O)c(c(C=NN5CCN(C)CC5)c(O)c4c3C2=O)NC(=O)/C(C)=C\C=C\[C@H](C)[C@H](O)[C@@H](C)[C@@H](O)[C@@H](C)[C@H](OC(C)=O)[C@@H]1C
active: fluorescence ratio [2] 0.107 | log fold change Tl+ flux (F380Y/beta2Delta) 0.125
94.3%: viability [1]
inactive: parasite load remaining [1] 23.7% | inhibition [3] -3.18% | inhibition [4] 3.34% | fluorescence ratio [5] 0.87 | fold change [6, 12] 0.888 | z-score [7] -1.41 | log fold change Tl+ flux (F380Y) 0.0886 | log fold change Tl+ flux (F380Y/beta1) -0.0407 | log fold change Tl+ flux (F380Y/beta4) 0.0159 | log fold change Tl+ flux [8] -0.0449 | log fold change Tl+ flux (R275C) -0.067 | log fold change Tl+ flux (R275C/beta1) 0.00744 | log fold change Tl+ flux (R275C/beta2Delta) -0.0205 | log fold change Tl+ flux (R275C/beta4) 0.0765 | log fold change Tl+ flux (R275C/Slo1WT/beta2) -0.0151
9180: cell count [6, 14]
2.93: fold change [6, 13]
10300: cell count [6, 15]

CN(C)[C@@H]1C(=O)C(C(=O)NCN2CCCC2)=C(O)[C@@]2(O)C(=O)C3=C(O)c4c(O)cccc4[C@@](C)(O)C3CC12 (stereo partly drawn)
0.92: fold change [6, 13]
91.9% and 67.8%: viability [1]
inactive: parasite load remaining [1] 77.2% and 69.4% | inhibition [3] -3.71% | z-score [9] 0.267 | mean signal [10] 213 | fold change [6, 12] 0.896 | log fold change Tl+ flux (F380Y) -0.0801 | log fold change Tl+ flux (F380Y/beta1) -0.00765 | log fold change Tl+ flux (F380Y/beta2Delta) -0.0371 | log fold change Tl+ flux (F380Y/beta4) -0.0313 | log fold change Tl+ flux [8] 0.0591 | log fold change Tl+ flux (R275C) 0 | log fold change Tl+ flux (R275C/beta1) -0.0252 | log fold change Tl+ flux (R275C/beta2Delta) 0.0108 | log fold change Tl+ flux (R275C/beta4) -0.0407 | log fold change Tl+ flux (R275C/Slo1WT/beta2) 0.0233
active: fluorescence ratio [2] 0.68 | inhibition [4] 45.3% | fluorescence ratio [5] 0.76
10400: cell count [6, 15]
9290: cell count [6, 14]

CN1C2CCC1CC(OC(c1ccccc1)c1ccccc1)C2 (stereo not drawn)
-0.171: z-score ([11]; Rieske KO mouse fibroblast survival, CellTiter-Glo 72 h)
81.7% and 71.5% and 99.9%: viability [1]
inactive: parasite load remaining [1] 25.8% and 92.2% and 42.8% | fluorescence ratio [2] 1.04 | inhibition [3] -5.91% | inhibition [4] -4.29% | fluorescence ratio [5] 1.01 | mean signal [10] 197 | z-score ([11]; MELAS cybrid survival, CellTiter-Glo 48 h, stronger effect = higher value) -0.325 | z-score [7] -0.84 and -0.76 | log fold change Tl+ flux (F380Y/beta1) 0.0778 | log fold change Tl+ flux [8] 0.00637 | log fold change Tl+ flux (R275C) -0.0804 | log fold change Tl+ flux (R275C/beta2Delta) 0.0793 | log fold change Tl+ flux (R275C/Slo1WT/beta2) 0.0196
active: log fold change Tl+ flux (F380Y) 0.117 | log fold change Tl+ flux (F380Y/beta2Delta) 0.124 | log fold change Tl+ flux (F380Y/beta4) 0.212 | log fold change Tl+ flux (R275C/beta1) 0.237 | log fold change Tl+ flux (R275C/beta4) 0.252
